Screening results (PubChem BioAssay)
An excerpt weighted towards active compounds, which were near 0.24% of everything screened.
NPYLR7 agonist: activates Aedes aegypti NPYLR7 receptor; AID 1259423; HEK293T NPYLR7/Galpha15, GCaMP6s calcium fluorescence; 270,000 tested, 0.15% active; activation, % at 10 µM; in the data active = activation above about 40%
hcGAS inh: inhibitors of human cGAS; Q8N884; AID 1259398; inhibition, % at 12.5 µM; 290,000 tested, 0.081% active; recombinant h-cGAS, ATP depletion, Kinase-Glo luminescence
Target sequence (Q8N884 whole entry, looked up): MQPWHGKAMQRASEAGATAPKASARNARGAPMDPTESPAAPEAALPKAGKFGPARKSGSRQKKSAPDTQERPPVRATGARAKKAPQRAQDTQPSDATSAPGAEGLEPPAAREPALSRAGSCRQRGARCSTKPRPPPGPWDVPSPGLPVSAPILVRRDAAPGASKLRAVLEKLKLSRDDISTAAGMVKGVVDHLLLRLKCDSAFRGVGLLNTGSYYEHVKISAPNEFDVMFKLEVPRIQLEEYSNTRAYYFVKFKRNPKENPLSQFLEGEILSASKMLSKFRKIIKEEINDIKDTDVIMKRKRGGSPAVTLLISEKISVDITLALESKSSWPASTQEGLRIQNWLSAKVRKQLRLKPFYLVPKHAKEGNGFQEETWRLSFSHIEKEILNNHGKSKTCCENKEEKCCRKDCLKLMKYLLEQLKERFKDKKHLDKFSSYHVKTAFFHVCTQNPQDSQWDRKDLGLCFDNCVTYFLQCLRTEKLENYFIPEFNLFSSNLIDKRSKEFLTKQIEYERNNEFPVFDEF
mcGAS lum: blocks mouse cGAS activity. Q8C6L5. 160,000 tested, 0.15% active. inhibition, % at 12.5 µM. recombinant cGAS, Kinase-Glo ATP depletion luminescence
Of the large screens only hits and unclear results are named; the others gave an inactive call; ! = repeats disagree. Cut-off read from the data, not from the text of the source, unless noted: active = inhibition above about 40%; inactive = the rest.

COc1ccc(CCNC(=O)c2ccccc2N2CCC(NC(=O)c3ccc(OC)c(OC)c3)CC2)cc1OC	none
O=C(O[C@@H]1Cc2c(O)cc(O)cc2O[C@@H]1c1cc(O)c(O)c(O)c1-c1c([C@H]2Oc3cc(O)cc(O)c3C[C@H]2O)cc(O)c(O)c1O)c1cc(O)c(O)c(O)c1	hcGAS inh 54
O=C(O)C1Nc2c(O)cccc2C2C=CCC12 (configuration not stated)	none
CC(C)(C)c1cc2nc(-c3ccccc3F)cc(C(=O)N3CCc4ccccc4C3)n2n1	none
O=C(CCl)Nc1ccc(Cl)cc1[N+](=O)[O-]	none
N#Cc1c(-c2ccccc2)cc(=O)n2c1[nH]c1ccccc12	none (no result: mcGAS lum)
O=C(O[C@@H]1Cc2c(O)cc(O)cc2O[C@@H]1c1cc(O)c(O)c(O)c1)c1cc(O)c(O)c(O)c1	hcGAS inh 73! (no result: mcGAS lum)
COc1cccc(N2C(=O)CSC2c2cccc(NC(=O)c3ccc(C(F)(F)F)cc3)c2)c1 (configuration not stated)	none
COCC(C)NC(=O)CNc1cc(Cl)ccc1C (configuration not stated)	none
CCOc1cc(C=O)c(O)c(C=O)c1	NPYLR7 agonist 827 (no result: mcGAS lum)
C=c1[nH]n(-c2ccccc2)c(=O)c1=CC=C1N(C)c2ccccc2C1(C)C	none (no result: mcGAS lum)
Cc1ncc(-c2ccc(OC(F)(F)F)cc2)[nH]1	none
O=C1CCCCCN1CO	hcGAS inh 83
O=C1/C(=C/c2ccc3c(c2)OCO3)Oc2c1ccc1c2CN(CC2CCCO2)CO1 (configuration not stated)	NPYLR7 agonist 83
Fc1cc(F)cc(C2C=C(c3ccco3)Nc3ncnn32)c1 (configuration not stated)	NPYLR7 agonist 78 (no result: mcGAS lum)
CCCCN1CCC(COC(=O)c2cc(Cl)c(N)c3c2OCCO3)CC1	mcGAS lum 91.4
CCc1nc(SCc2ncc(C(C)(C)C)o2)n[nH]1	none (no result: mcGAS lum)
Cc1ccc(NC(=O)CSc2nc3c(c(=O)n2Cc2ccccc2)SC(C)C3)c(C)c1 (configuration not stated)	none (no result: mcGAS lum)
Cc1ccc(-c2nnc(SCc3nc(-c4ccsc4)no3)n2C)cc1	none (no result: mcGAS lum)
Cc1cc(C)cc(NC(=O)C(c2ccccc2)N2CCN(C)CC2)c1 (configuration not stated)	none (no result: mcGAS lum)
O=C1/C(=C/c2cc3cc(Br)ccc3o2)Oc2c1ccc(O)c2CN1CCCC1	none
COc1cccc(-c2nc3ccc(Cl)cn3c2NCc2ccccc2)c1	none
Oc1ccccc1C1=NNC2(CC3CC2C2CCCC32)S1 (configuration not stated)	hcGAS inh 78 (no result: mcGAS lum)
O=C(O)c1ccc(Cl)s1	none (no result: mcGAS lum)
CCS(=O)(=O)Oc1ccc(CN(Cc2ccco2)C(=O)NC23CC4CC(CC(C4)C2)C3)cc1	none
CCCCC(CC)CCC(CC(C)C)OS(=O)(=O)O (configuration not stated)	hcGAS inh 42 (no result: mcGAS lum)
CN(C)CCCN1c2ccccc2Sc2ccc(C(F)(F)F)cc21	none
O=S(=O)(c1ccccc1)c1cnc2ccccc2c1Nc1ccccc1	none
COc1ccc(/C=C2\Oc3c4c(cc(C)c3C2=O)OCN(CC2CCCO2)C4)cc1OC (configuration not stated)	none
CC(C)NC(=O)CCN(CC1CCCO1)C(=O)c1cc(-c2cccc(Cl)c2)on1 (configuration not stated)	none (no result: NPYLR7 agonist)
N#CC1C(=N)SC(=N)C(C#N)C1c1cccc(F)c1 (configuration not stated)	NPYLR7 agonist 97, hcGAS inh 54, mcGAS lum 45
Cc1cc(-c2nc3cc(F)ccc3n2C(C)C)ccc1N	none
Cc1ccc(-n2nnc3c(=O)n(Cc4ccc(C(F)(F)F)cc4)cnc32)cc1	none (no result: mcGAS lum)
O=C(Nc1cccc(C(=O)Nc2ccc(S(=O)(=O)O)c3cc(S(=O)(=O)O)cc(S(=O)(=O)O)c23)c1)Nc1cccc(C(=O)Nc2ccc(S(=O)(=O)O)c3cc(S(=O)(=O)O)cc(S(=O)(=O)O)c23)c1	mcGAS lum 86
CC(=O)c1cccc(NC(=O)Nc2cccc3[nH]c(COCCO)nc23)c1	none
CC(c1nc2ccccc2s1)N1CCN(CC(=O)Nc2ccccc2Cl)CC1 (configuration not stated)	none (no result: mcGAS lum)
Cc1ccc(C(=O)Nc2ccc(S(=O)(=O)O)c3cc(S(=O)(=O)O)cc(S(=O)(=O)O)c23)cc1NC(=O)c1cccc(NC(=O)Nc2cccc(C(=O)Nc3cc(C(=O)Nc4ccc(S(=O)(=O)O)c5cc(S(=O)(=O)O)cc(S(=O)(=O)O)c45)ccc3C)c2)c1	hcGAS inh 80, mcGAS lum 80
COc1cc(NC(=O)c2ccco2)c(OC)cc1Cl	none (no result: mcGAS lum)
COc1cccc(C(=O)N(C)CC2CCCN(CCc3ccccc3F)C2)c1OC (configuration not stated)	none (no result: mcGAS lum)
COC(=O)C1=C(C)NC(C)=C(C(=O)OCC(C)C)C1c1ccccc1[N+](=O)[O-] (configuration not stated)	mcGAS lum 58
CN(CC1COc2ccccc2O1)C(=O)CCl (configuration not stated)	mcGAS lum 54
COc1ccc([N+](=O)[O-])cc1NC(=O)CCl	mcGAS lum 44
CN1CCN(Cc2c(O)ccc3c2O/C(=C\c2cc4cc(Br)ccc4o2)C3=O)CC1	NPYLR7 agonist 62
N#CC1C(=N)SC(=N)C(C#N)C1c1cccc(Cl)c1 (configuration not stated)	none
NC(Cc1ccc(Cl)cc1)C(=O)O (configuration not stated)	none
Cn1c(=O)[nH]c2nnc(-c3cccnc3)nc2c1=O	hcGAS inh 41, mcGAS lum 58
CS(=O)(=O)/C(C#N)=C/c1cnc2ccc(Br)cn12	hcGAS inh 88
CN(C)Cc1ccccc1Cc1ccccc1	none (no result: mcGAS lum)
N#CC1C(=N)SC(=N)C(C#N)C1c1ccc(Cl)cc1Cl (configuration not stated)	NPYLR7 agonist 164 (no result: mcGAS lum)
CCOc1ccc(-c2ccnc(N3CCN(S(=O)(=O)c4ccc(C)cc4OC)CC3)n2)cc1	none
CCCC(O)CN1CCC(=O)N(Cc2ccco2)Cc2cc3c(cc21)OCO3 (configuration not stated)	none
COCCn1c(=O)c2c(nc3n(-c4ccc(OC)cc4OC)c(C)cn23)n(C)c1=O	none (no result: mcGAS lum)
CCC(C)[n+]1c(C)cc(C=C2Sc3ccccc3N2C)cc1C (configuration not stated)	NPYLR7 agonist 173 (no result: mcGAS lum)
NC(=NCCC[C@H](N)C(=O)O)NO	mcGAS lum 58
Oc1cc(O)c2c(c1)O[C@H](c1ccc(O)c(O)c1)[C@H](O)C2	none (no result: mcGAS lum)
COC(=O)c1cc(N)c(/C=C/c2cccs2)s1	NPYLR7 agonist 184 (no result: mcGAS lum)
Nc1cccc(NC(=O)c2cccc(S(=O)(=O)Nc3cccc(N)c3)c2)c1	none
CN1C=CC(=C/C=C2/C=Nc3ccccc32)C=C1	NPYLR7 agonist 54
CCCC(=O)NC(c1cccc([N+](=O)[O-])c1)c1ccc2cccnc2c1O (configuration not stated)	none (no result: mcGAS lum)
CCC(C)[n+]1c(C)cc(C=C2Sc3ccccc3N2CC)cc1C (configuration not stated)	NPYLR7 agonist 78 (no result: mcGAS lum)
Cc1cc(-c2ccccc2)nc2cc(C(=O)Nc3ccc(O)cc3)nn12	none
O=C1CC(c2cccs2)CC2=Nc3ccccc3NC(c3coc4ccccc4c3=O)C12 (configuration not stated)	none (no result: mcGAS lum)
CC1C(=O)N(c2ccc(F)cc2F)CCN1C(=O)c1cccc(Br)c1 (configuration not stated)	none
CCCCCN=C(N)NN=Cc1c[nH]c2ccc(OC)cc12	NPYLR7 agonist 46.5 (no result: mcGAS lum)
O=C(CN1CCN(S(=O)(=O)c2ccc(Cl)cc2)CC1)NC1CCCCC1	none (no result: mcGAS lum)
O=C(CC(c1cccc([N+](=O)[O-])c1)c1c[nH]c2ccccc12)NC1CC1 (configuration not stated)	NPYLR7 agonist 41
O=C1NC(=O)C(=Cc2cccc(Cl)c2Cl)S1	none (no result: mcGAS lum)
FC(F)(F)c1nc2ccccc2n1Cc1nnsc1Cl	none
